From PubChem BioAssay AID1159580 (chemical genetic matrix, 2015)
Hit rate of the full screen: of about 5,500 compounds, about 2,000 (36%) were called active. Another 18% or so got no clear call; they are omitted. No stated cut-off is given here; in the data, active means normalized growth mostly below about 0.91 (no sharp cut-off); inconclusive means no clear call, values can overlap the other calls; inactive means mostly above about 0.92. The list shows a part of the results.

Assay: chemical genetic growth profiling, strain panel (AID 1159580);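 further: tested at 20 µM; growth read once vehicle control cultures reached saturation at 30 °C; 1 = growth at the plate median or of vehicle wells; lower values mean less growth of the strain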
Conditions: S. cerevisiae deletion strains, growth OD

Measured: normalized growth

C[C@@H]1CC2C3CCC4=CC(=O)C=C[C@]4(C)[C@@]3(F)[C@@H](O)C[C@]2(C)[C@H]1C(=O)CO (stereo not given in full)
inactive: locus YAL021C, strain ccr4, active compounds read low 1 | locus YAL026C, strain drs2, active compounds read low 0.998 | locus YAL030W, strain snc1, active compounds read low 0.998 | locus YBL061C, strain skt5, active compounds read low 0.999 | locus YBR009C, strain hhf1, active compounds read low 0.997 | locus YBR023C, strain chs3, active compounds read low 0.995 | locus YBR171W, strain sec66, active compounds read low 0.986 | locus YBR231C, strain swc5, active compounds read low 0.988 | locus YBR279W, strain paf1, active compounds read low 0.997 | locus YCL011C, strain gbp2, active compounds read low 0.993 | locus YCL016C, strain dcc1, active compounds read low 1.01 | locus YCL061C, strain MRC1, active compounds read low 0.994 | locus YCL069W, strain vba3, active compounds read low 1 | locus YCR088W, strain abp1, active compounds read low 0.992 | locus YDL005C, strain med2, active compounds read low 0.997 | locus YDL040C, strain nat1, active compounds read low 0.996 | locus YDR001C, strain nth1, active compounds read low 0.987 | locus YDR069C, strain doa4, active compounds read low 0.999 | locus YDR137W, strain rgp1, active compounds read low 0.979 | locus YDR159W, strain sac3, active compounds read low 0.998 | locus YDR195W, strain ref2 0.965 | locus YDR297W, strain sur2, active compounds read low 0.996 | locus YDR334W, strain swr1, active compounds read low 1 | locus YDR335W, strain msn5, active compounds read low 1 | locus YDR392W, strain spt3, active compounds read low 0.976 | locus YEL003W, strain gim4, active compounds read low 0.999 | locus YEL037C, strain rad23, active compounds read low 1 | locus YEL061C, strain CIN8 (second series), active compounds read low 0.996 | locus YER015W, strain faa2, active compounds read low 0.999 | locus YER016W, strain bim1, active compounds read low 1 | locus YER111C, strain swi4, active compounds read low 0.982 | locus YER155C, strain BEM2 (second series), active compounds read low 0.994 | locus YFR010W, strain ubp6, active compounds read low 0.989 | locus YGL167C, strain pmr1, active compounds read low 0.996 | locus YGL173C, strain kem1, active compounds read low 0.987 | locus YGL227W, strain vid30, active compounds read low 0.989 | locus YGL240W, strain doc1, active compounds read low 1 | locus YGL253W, strain hxk2, active compounds read low 1.01 | locus YHR013C, strain ard1, active compounds read low 1 | locus YHR027C, strain rpn1, active compounds read low 0.995 | locus YHR030C, strain SLT2, active compounds read low 1.06 | locus YHR079C, strain IRE1, active compounds read low 1.05 | locus YHR142W, strain chs7, active compounds read low 1.01 | locus YJL092W, strain hpr5, active compounds read low 0.998 | locus YJL095W, strain BCK1 (second series), active compounds read low 1.01 | locus YJL095W, strain BCK1, active compounds read low 0.98 | locus YJL115W, strain asf1, active compounds read low 0.996 | locus YJL129C, strain trk1, active compounds read low 1.01 | locus YJL154C, strain vps35, active compounds read low 0.995 | locus YJL164C, strain tpk1, active compounds read low 1.01 | locus YJL166W, strain qcr8, active compounds read low 0.998 | locus YJL187C, strain SWE1, active compounds read low 0.993 | locus YJR066W, strain TOR1, active compounds read low 1.01 | locus YKL160W, strain elf1, active compounds read low 1 | locus YKR026C, strain gcn3, active compounds read low 0.982 | locus YKR091W, strain srl3, active compounds read low 0.996 | locus YLL001W, strain dnm1, active compounds read low 0.982 | locus YLL026W, active compounds read low 0.988 | locus YLL041C, strain sdh2, active compounds read low 0.999 | locus YLR027C, strain aat2, active compounds read low 1.01 | locus YLR113W, strain HOG1, active compounds read low 0.929 | locus YLR221C, strain rsa3, active compounds read low 1.01 | locus YLR258W, strain gsy2, active compounds read low 1 | locus YLR262C, strain YPT6 (second series), active compounds read low 0.985 | locus YLR320W, strain mms22, active compounds read low 0.992 | locus YLR342W, strain FKS1, active compounds read low 1 | locus YLR357W, strain rsc2, active compounds read low 0.999 | locus YLR370C, strain arc18, active compounds read low 0.993 | locus YLR384C, strain iki3, active compounds read low 1 | locus YML120C, strain ndi1, active compounds read low 1 | locus YMR058W, strain fet3, active compounds read low 1 | locus YMR125W, strain sto1, active compounds read low 0.983 | locus YMR129W, active compounds read low 0.995 | locus YMR205C, strain PFK2, active compounds read low 0.973 | locus YMR231W, strain pep5, active compounds read low 0.998 | locus YNL071W, strain lat1, active compounds read low 0.999 | locus YNL183C, strain NPR1, active compounds read low 0.992 | locus YNL209W, strain ssb2, active compounds read low 1 | locus YNL248C, strain rpa49, active compounds read low 0.999 | locus YNL322C, strain KRE1 (second series), active compounds read low 1 | locus YNR049C, strain mso1, active compounds read low 0.999 | locus YOR001W, strain rrp6, active compounds read low 1.01 | locus YOR070C, strain gyp1, active compounds read low 0.997 | locus YOR080W, strain dia2, active compounds read low 0.991 | locus YOR083W, strain WHI5, active compounds read low 1.01 | locus YOR106W, strain vam3, active compounds read low 1.02 | locus YOR231W, strain MKK1, active compounds read low 1.05 | locus YOR265W, strain rbl2, active compounds read low 1 | locus YOR270C, strain vph1, active compounds read low 1.01 | locus YOR290C, strain snf2, active compounds read low 1 | locus YPL051W, strain arl3, active compounds read low 0.999 | locus YPL078C, strain atp4, active compounds read low 1.01 | locus YPL106C, strain sse1, active compounds read low 1.01 | locus YPL240C, strain hsp82, active compounds read low 0.982 | locus YPL256C, strain CLN2, active compounds read low 1.04
